D1 antag: Antagonist of Human D 1 Dopamine Receptor: qHTS; D(1A) dopamine receptor (Homo sapiens), P21728; HEK293 TREx D1 cells, calcium flux, dopamine EC80; active compounds read low; activity change, negative = inhibition, % at 10 µM; actives 3.2% (n = 360,000); AID 504652, 2011; in the data active = activity change below about -30%; note: % is set by controls: 0 for no effect and ±100 for the full control effect
Target sequence (P21728 whole entry, looked up): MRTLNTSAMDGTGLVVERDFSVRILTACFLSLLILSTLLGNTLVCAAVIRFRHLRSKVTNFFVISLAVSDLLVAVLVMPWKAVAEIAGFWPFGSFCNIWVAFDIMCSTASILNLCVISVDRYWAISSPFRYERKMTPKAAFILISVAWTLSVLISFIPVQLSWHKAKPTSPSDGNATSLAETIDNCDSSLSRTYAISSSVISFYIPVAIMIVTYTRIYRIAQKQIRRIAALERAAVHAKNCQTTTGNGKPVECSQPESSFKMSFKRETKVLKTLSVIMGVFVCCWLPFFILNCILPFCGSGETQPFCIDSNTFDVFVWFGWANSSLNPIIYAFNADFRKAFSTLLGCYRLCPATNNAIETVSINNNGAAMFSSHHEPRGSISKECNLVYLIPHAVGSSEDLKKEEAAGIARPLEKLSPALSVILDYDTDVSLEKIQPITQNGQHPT
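Compound effects on dopamine-evoked calcium signalling were measured in tetracycline-induced HEK293 Trex D1 cells. Dopamine at EC80 followed a 180 s compound pre-read, and fluorescence was tracked kinetically for 180 s more.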
D1 ag: Allosteric Agonists of the Human D1 Dopamine Receptor: qHTS; HEK293 T-REx D1 cells, calcium flux, agonist mode; activation, % at 2 µM; D(1A) dopamine receptor (Homo sapiens), P21728; actives 1% (n = 360,000); note: 0% is about no effect
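Tetracycline-induced HEK293 TREx D1 cells, force-coupled to calcium signalling, were dye-loaded with a no-wash calcium kit. Compound was pin-added after a 10 s baseline. Fluorescence was read kinetically at 1 cycle/s for 180 s, with calcium rises flagged as agonism.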
TRHR PAM: qHTS for Small Molecule Agonists and Allosteric Enhancers of Human TRH Receptor: Primary Screen for Enhancers. Thyrotropin-releasing hormone receptor (Homo sapiens), P34981. enhancement, % at 2 µM. TRHR cells, fluo-8 calcium fluorescence, EC20 TRH enhancement. AID 493056, 2011. actives 0.66% (n = 360,000); in the data active = enhancement above about 30%; note: 0% is about no effect
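TRHR-expressing cells loaded with fluo-8 calcium dye were read kinetically (ex 480/em 530) during compound addition, then stimulated with an EC20 of TRH (10 nM final). Enhancement of the Gq-mediated intracellular calcium response was scored.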
TRHR agonist: qHTS for Small Molecule Agonists and Allosteric Enhancers of Human TRH Receptor: Primary Screen for Agonists; AID 493084, 2011; TRHR cells, calcium flux fluo-8, FDSS agonist mode; activation, % at 2 µM; Thyrotropin-releasing hormone receptor (Homo sapiens), P34981; actives 0.18% (n = 360,000); note: 0% is about no effect
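Fluo-8-loaded TRHR cells; 10 s baseline, compound added, kinetic Ca2+ fluorescence read 1/s, agonist mode.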
D1 potentiator: Potentiators of Human D1 Dopamine Receptor: qHTS. AID 504651, 2011. D(1A) dopamine receptor (Homo sapiens), P21728. potentiation, % at 10 µM. actives 0.036% (n = 360,000). HEK293 TREx D1 cells, calcium flux, dopamine EC20 potentiation; in the data active = potentiation above about 30%; note: 0% is about no effect
* = called active by the depositor; . = no result shown. In the library only some 4.7% were active in any assay of this set; here they are far more common. Cut-off read from the data, not from the text of the source, unless noted: active = activation above about 30%; inactive = the rest.

SMILES	D1 antag	D1 ag	TRHR PAM	TRHR agonist	D1 potentiator
CCOC(=O)c1ccc(NC(=O)c2cccn(Cc3ccc(C)cc3)c2=O)cc1	.	10	-8	0	-2
COc1ccc(/C=C/c2nc3ccccc3c(=O)n2-c2ccc(C)cc2)cc1O	-5	-5	-7	-1	0
CCOc1ccccc1NC(=O)c1cccn(Cc2ccccc2C)c1=O	29	7	-2	0	2
CN1C(=O)C(=Cc2sc(=O)n(-c3ccccc3)c2N2CCCCC2)C(=O)N(C)C1=O	-3	67*	5	20	-4
COc1ccc(CC(=O)Nc2ccc3c(C(F)(F)F)cc(=O)oc3c2)cc1OC	13	-1	-5	-1	-7
Cc1cccc(C)c1OC(=O)Cc1ccccc1	12	0	-6	2	33*
CSc1ccccc1C(=O)C1CCCN(Cc2ccncc2)C1 (stereo not drawn)	-13	4	40*	-1	-4
O=C(N=Nc1c(O)[nH]c(=O)[nH]c1=O)C1COc2ccccc2O1 (stereo not drawn)	-37*	2	-7	0	-10
Cc1ccc(NC(=O)Cn2cc(C(=O)c3ccccc3)c3ccccc32)cc1	-12	11	10	-1	-8
Fc1ccc(CCNCc2ccc(Cl)c(Cl)c2)cc1	-15	10	3	1	-2
Cc1ccc(N2C(=O)NC(=O)/C(=C\c3cn(CC(=O)O)c4ccccc34)C2=O)cc1	-7	-3	-2	0	2
CN1CCN(c2ccc([N+](=O)[O-])c3no[n+]([O-])c23)CC1	-38*	33*	0	10	-6
CC(=O)O[C@H]1C[C@@H]2CC[C@@H]3[C@H](CC[C@]4(C)C(=O)CC[C@@H]34)[C@@]2(C)C[C@@H]1OC(C)=O	-41*	3	-4	-1	-6
Cc1cc(OCc2nn[nH]n2)c2c3c(c(=O)oc2c1)CCCC3	2	0	-1	0	-1
CN(C)C(=O)Oc1ccc(OCc2nc3ccccc3[nH]2)cc1	-48*	16	-4	0	-8
CCCCCCCSc1cc(OC)c(CCN(C)C)cc1OC	7	201*	4	-2	7
Cc1ccc2c(c1)[C@@H]1CN(C)CC[C@@H]1N2C(=O)Nc1cccc(C(F)(F)F)c1	-52*	20	3	2	-27
O=C(COc1ccc2ccccc2c1)N1CCN(C2CCN(Cc3ccccc3)CC2)CC1	-46*	26	1	1	-12
CCOC(=O)c1ccc(NC(=O)c2c(O)[nH]c(=O)[nH]c2=O)cc1	-8	241*	13	73*	-5
COc1ccc(O)c(CN2CCCC(C(=O)c3sccc3C)C2)c1 (stereo not drawn)	5	-1	-4	-2	-7
COc1ccc(CN2C(=O)NC(=O)/C(=C/c3ccc(OC)c(OC)c3OC)C2=O)cc1	-35*	7	7	-1	-2
O=[N+]([O-])c1ccc(N2CCCCCC2)c2nonc12	6	526*	15	142*	6
CN1C(CC(O)c2ccccc2)CCCC1CC(O)c1ccccc1 (stereo not drawn)	-45*	3	11	0	-7
Cc1nnc(NC(=O)c2cccn(Cc3cccc([N+](=O)[O-])c3)c2=O)s1	.	-1	4	0	1
Cc1ccc(OCC(=O)Nc2ccc(Cl)cc2C(=O)c2ccccc2)c(Br)c1	-11	1	0	0	-2
CC(Cc1ccccc1Sc1ccccc1)N(C)C (stereo not drawn)	-68*	26	4	1	-6
CC(Cc1ccccc1)NC(N)=O (stereo not drawn)	-8	1	13	0	0

Source: PubChem BioAssay
